Read-out in assay [1]: Monokine induced gamma interferon (MIG), CXCL9 (gene 4283)
Description: BSK_SAg_MIG: BioMAP Diversity Plus: SAg Assay for Monokine induced gamma interferon (MIG) Biomarker Activity (AID 2283092). To be noted: primary human HUVEC with PBMC; actives raise or lower the signal. A digest of the protocol: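 ELISA readout of MIG/CXCL9; primary human umbilical vein endothelial cells co-cultured with peripheral blood mononuclear cells; 24 h post-dose; gain/loss fit vs DMSO baseline.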

Assay [2] is described as follows: BSK_SAg_PBMCCytotoxicity: PBMC Cytotoxicity Assessment in the BioMAP Diversity Plus: SAg Assay (AID 2283093).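 For AC50: PBMC superantigen activated with SEB plus TSST-1 one hour after compound addition.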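 Note: PBMC viability measured as Alamar Blue reduction fluorescence at 546/580 nm; fitted both ways against DMSO so a hit may be loss or gain of signal.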 To be noted: primary human HUVEC with PBMC. An outline of the steps:
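Human umbilical vein endothelial cells co-cultured with PBMC; PBMC (75,000/well) pre-treated with compound 1 h, then activated with SEB and TSST-1 (20 ng/mL final each) for 90 h. Alamar Blue added 6 h, fluorescence 546/580 nm; bidirectional fit versus DMSO.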

Read-out in assay [3]: Interleukin-8 (IL8), CXCL8 (gene 3576)
The assay can be described thus: BSK_SAg_IL8: BioMAP Diversity Plus: SAg Assay for Interleukin-8 (IL8) Biomarker Activity (AID 2283094). As to conditions: primary human HUVEC with PBMC; actives raise or lower the signal. An outline of the steps:
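ELISA read-out of IL-8 in a primary human vascular co-culture (umbilical vein endothelium plus PBMC), taken 24 h after compound addition. Values derive from bidirectional fits against DMSO negative controls.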

Assay [4] is described as follows: BSK_SAg_Proliferation: Cell Proliferation Assessment in the BioMAP Diversity Plus: SAg Assay (AID 2283095).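 Note: relative cell number as total protein by SRB absorbance in sub-confluent culture.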 As to conditions: primary human HUVEC with PBMC. An outline of the steps: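 Cells (endothelium plus PBMC, human primary) were dosed with chemical, cultured 96 h, fixed in 10% TCA and stained with 0.1% SRB. Absorbance at 560 nm gave relative protein, fitted bidirectionally relative to DMSO.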

Assay [5] can be described thus: BSK_SAg_SRB: Viability Assessment in the BioMAP Diversity Plus: SAg Assay (AID 2283096).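 Note: cells read one day after compound addition; hits may be either gain or loss of signal compared with DMSO.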 To be noted: primary human HUVEC with PBMC. A digest of the protocol: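 Endothelial/PBMC primary human co-culture; compound 24 h; fix 10% TCA, stain 0.1% SRB, A560; protein content as cytotoxicity proxy; bidirectional curve fit, DMSO = baseline.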
Assay [6] has as its target human AKT serine/threonine Kinase 1 (AKT1), AKT1 (gene 207) (UniProt P31749). Description: NVS_ENZ_hAKT1: NovaScreen (NVS) Enzymatic Assay for human AKT serine/threonine Kinase 1 (AKT1) (AID 2283138; active = hit-call score of the fitted dose curve at least 0.9, where 1 is the maximum). An outline of the steps:
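Recombinant AKT1, specific substrate, cell-free; 1 h; fluorescence intensity/electrophoretic mobility shift. Duplicate single-point 25 uM, then singleton CRC max 50 uM. DMSO = negative control/baseline; signal loss = inhibition.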

For assay [7], the target named is human CYP1A2, CYP1A2 (gene 1544) (UniProt P05177). The assay can be described thus: NVS_ADME_hCYP1A2: NovaScreen (NVS) CYP450-related Enzyme Activity (ADME) Assay for human CYP1A2 (AID 2283102; active = hit-call score of the fitted dose curve at least 0.9, where 1 is the maximum;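 note: potency for inhibition since loss of fluorescence marks reduced CYP1A2 activity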). A digest of the protocol: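 Enzyme activity of insect-cell-expressed human CYP1A2 measured by fluorescence 0.5 h after compound addition, relative to acetonitrile. Compounds first tested in duplicate at 10 uM, actives followed up in concentration series.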

Assay [8] has as its target human CYP2C9, CYP2C9 (gene 1559) (UniProt P11712). The assay can be described thus: NVS_ADME_hCYP2C9: NovaScreen (NVS) CYP450-related Enzyme Activity (ADME) Assay for human CYP2C9 (AID 2283108; active = hit-call score of the fitted dose curve at least 0.9, where 1 is the maximum). An outline of the steps:
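Cell-free assay of recombinant human CYP2C9 produced in Sf9 cells, with enzyme activity read by fluorescence intensity 0.75 h after compound addition. Loss of signal versus an acetonitrile negative control indicates inhibition. Primary screen used 10 uM in duplicate; actives were retested in concentration series.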

Assay [9] has as its target Cytochrome P450 2C19 (Homo sapiens) (UniProt P33261). The assay can be described thus: NVS_ADME_hCYP2C19: NovaScreen (NVS) CYP450-related Enzyme Activity (ADME) Assay for human CYP2C19 (AID 2283113; active = hit-call score of the fitted dose curve at least 0.9, where 1 is the maximum;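 note: potency for inhibition seen as loss of fluorescent signal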). An outline of the steps: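 Compounds first screened in duplicate at 10 uM, then confirmed in concentration series. Insect-cell-expressed human CYP2C19 turned over a fluorogenic substrate, and fluorescence was read after 1 h. Inhibition taken as signal loss relative to acetonitrile.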

In assay [10] the target is human Caspase 5 (CASP5), CASP5 (gene 838) (UniProt P51878). Description: NVS_ENZ_hCASP5: NovaScreen (NVS) Enzymatic Assay for human Caspase 5 (CASP5) (AID 2283137; active = hit-call score of the fitted dose curve at least 0.9, where 1 is the maximum). A digest of the protocol: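 E. coli-derived enzyme, cell-free, 2 h incubation, fluorescence intensity. 25 uM duplicate single-point; hits → concentration series to 50 uM. DMSO baseline, positive/negative controls on every plate.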

In assay [11] the target is human Beta-secretase (BACE), BACE1 (gene 23621) (UniProt P56817). Description: NVS_ENZ_hBACE: NovaScreen (NVS) Enzymatic Assay for human Beta-secretase (BACE) (AID 2283140; active = hit-call score of the fitted dose curve at least 0.9, where 1 is the maximum;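 note: hits are inhibitors that reduce fluorescent substrate signal versus DMSO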). A digest of the protocol:
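Compounds were first tested in duplicate at 25 uM, then actives in concentration series, against recombinant BACE1 from SF9 cells. Enzyme activity was measured by fluorescence intensity 1 hour after dosing, with DMSO as negative control.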

In assay [12] the target is human Caspase 4 (CASP4), CASP4 (gene 837) (UniProt P49662). Description: NVS_ENZ_hCASP4: NovaScreen (NVS) Enzymatic Assay for human Caspase 4 (CASP4) (AID 2283143; active = hit-call score of the fitted dose curve at least 0.9, where 1 is the maximum). An outline of the steps:
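The cell-free assay used E. coli-expressed enzyme with a fluorogenic substrate, read 2 h after dosing. Signal loss was scored versus DMSO. Screening was in duplicate at 25 uM, then singleton concentration-response up to 50 uM.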

Assay [13] deals with human CYP1A1, CYP1A1 (gene 1543) (UniProt P04798). The assay can be described thus: NVS_ADME_hCYP1A1: NovaScreen (NVS) CYP450-related Enzyme Activity (ADME) Assay for human CYP1A1 (AID 2283100; active = hit-call score of the fitted dose curve at least 0.9, where 1 is the maximum). An outline of the steps: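 Chemicals were first tested in duplicate at 10 uM, and those passing a 30% inhibition threshold were rerun as concentration series topping at 20 uM. Fluorescence read-out of recombinant enzyme turnover after 1 h, relative to acetonitrile.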

Assay [14] has as its target human CYP2D6, CYP2D6 (gene 1565) (UniProt P10635). Description: NVS_ADME_hCYP2D6: NovaScreen (NVS) CYP450-related Enzyme Activity (ADME) Assay for human CYP2D6 (AID 2283107; active = hit-call score of the fitted dose curve at least 0.9, where 1 is the maximum). An outline of the steps: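 Fluorescence readout of recombinant CYP2D6 (insect-cell derived) activity after 1 h incubation with test chemical. Acetonitrile served as baseline, loss-of-signal direction. Single-concentration duplicate screening at 10 uM preceded concentration-response retesting.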

The target in assay [15] is Cytochrome P450 3A4 (Homo sapiens) (UniProt P08684). The assay can be described thus: NVS_ADME_hCYP3A4: NovaScreen (NVS) CYP450-related Enzyme Activity (ADME) Assay for human CYP3A4 (AID 2283110; active = hit-call score of the fitted dose curve at least 0.9, where 1 is the maximum). An outline of the steps:
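Cell-free assay using insect-cell-expressed human CYP3A4 with a fluorogenic substrate; fluorescence intensity was read 0.33 hour after dosing. Loss of signal relative to acetonitrile vehicle indicated inhibition. Primary single-concentration screen at 10 uM, in duplicate, then concentration series.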

The target in assay [16] is human CYP2A6, CYP2A6 (gene 1548) (UniProt P11509). Description: NVS_ADME_hCYP2A6: NovaScreen (NVS) CYP450-related Enzyme Activity (ADME) Assay for human CYP2A6 (AID 2283099; active = hit-call score of the fitted dose curve at least 0.9, where 1 is the maximum). A digest of the protocol:
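Compounds screened at 10 uM (duplicate) and, if active, titrated to a 20 uM top concentration against insect-cell-expressed CYP2A6. Loss of fluorescent product signal after 0.5 h, relative to acetonitrile baseline, indicates inhibition.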

Assay [17] addresses human CYP2B6, CYP2B6 (gene 1555) (UniProt P20813). Description: NVS_ADME_hCYP2B6: NovaScreen (NVS) CYP450-related Enzyme Activity (ADME) Assay for human CYP2B6 (AID 2283101; active = hit-call score of the fitted dose curve at least 0.9, where 1 is the maximum). A digest of the protocol: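 Fluorescence-based enzyme activity of recombinant human CYP2B6, measured 1 h post-dose against acetonitrile vehicle baseline. Screened at a single concentration of 10 uM in duplicate before concentration-response follow-up.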

Outcome and AC50 data for eleven molecules are collected here from PubChem BioAssay (EPA / NIEHS).

The structures appear in SMILES notation. Inconclusive results are not listed. The source made the active and inactive calls. Rule for the calls, unless noted: active = hit-call score of the fitted dose curve at least 0.9, where 1 is the maximum; inactive = score below 0.9.

Chain of human CYP1A1, CYP1A1 (gene 1543) (P04798 whole entry, looked up): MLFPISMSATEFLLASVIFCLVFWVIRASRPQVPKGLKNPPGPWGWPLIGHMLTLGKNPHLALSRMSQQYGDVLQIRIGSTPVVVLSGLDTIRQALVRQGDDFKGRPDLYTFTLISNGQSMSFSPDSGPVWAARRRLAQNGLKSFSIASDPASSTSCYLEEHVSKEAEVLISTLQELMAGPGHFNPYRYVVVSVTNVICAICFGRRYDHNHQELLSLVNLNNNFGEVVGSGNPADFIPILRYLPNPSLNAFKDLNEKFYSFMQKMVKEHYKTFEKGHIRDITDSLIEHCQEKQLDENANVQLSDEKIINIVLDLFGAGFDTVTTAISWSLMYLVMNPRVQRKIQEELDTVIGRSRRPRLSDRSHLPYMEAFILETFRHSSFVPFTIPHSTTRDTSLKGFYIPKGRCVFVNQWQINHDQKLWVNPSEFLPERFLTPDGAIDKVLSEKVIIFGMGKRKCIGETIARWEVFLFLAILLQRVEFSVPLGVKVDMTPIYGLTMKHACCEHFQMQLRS
Chain of human CYP2A6, CYP2A6 (gene 1548) (P11509 whole entry, looked up): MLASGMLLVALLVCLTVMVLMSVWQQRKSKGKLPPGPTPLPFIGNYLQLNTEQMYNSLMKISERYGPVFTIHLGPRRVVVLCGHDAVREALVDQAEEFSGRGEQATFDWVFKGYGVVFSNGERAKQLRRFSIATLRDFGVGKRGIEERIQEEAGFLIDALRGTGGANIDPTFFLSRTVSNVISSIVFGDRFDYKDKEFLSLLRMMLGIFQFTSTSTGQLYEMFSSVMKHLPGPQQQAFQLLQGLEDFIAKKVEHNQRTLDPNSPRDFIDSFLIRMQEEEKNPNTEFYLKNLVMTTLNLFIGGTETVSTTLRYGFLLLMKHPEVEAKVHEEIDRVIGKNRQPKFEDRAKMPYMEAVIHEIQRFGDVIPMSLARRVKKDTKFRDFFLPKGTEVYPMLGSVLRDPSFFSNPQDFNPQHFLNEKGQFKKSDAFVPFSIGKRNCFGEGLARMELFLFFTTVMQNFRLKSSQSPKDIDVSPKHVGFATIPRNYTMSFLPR
Chain of human CYP2C9, CYP2C9 (gene 1559) (P11712 whole entry, looked up): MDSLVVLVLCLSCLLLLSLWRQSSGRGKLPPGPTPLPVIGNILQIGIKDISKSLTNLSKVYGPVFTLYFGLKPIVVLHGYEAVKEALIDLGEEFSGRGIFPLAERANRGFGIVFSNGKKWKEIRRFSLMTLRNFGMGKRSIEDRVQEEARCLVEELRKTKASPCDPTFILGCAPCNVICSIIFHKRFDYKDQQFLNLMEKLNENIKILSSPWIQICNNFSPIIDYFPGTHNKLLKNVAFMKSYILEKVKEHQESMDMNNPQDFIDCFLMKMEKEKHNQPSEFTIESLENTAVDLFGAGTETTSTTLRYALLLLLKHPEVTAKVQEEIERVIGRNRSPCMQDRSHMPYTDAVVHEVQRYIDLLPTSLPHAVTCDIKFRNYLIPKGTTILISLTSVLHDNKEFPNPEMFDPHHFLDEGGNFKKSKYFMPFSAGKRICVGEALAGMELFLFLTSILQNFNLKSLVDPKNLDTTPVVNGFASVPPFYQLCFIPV
Chain of Cytochrome P450 3A4 (Homo sapiens) (P08684 whole entry, looked up): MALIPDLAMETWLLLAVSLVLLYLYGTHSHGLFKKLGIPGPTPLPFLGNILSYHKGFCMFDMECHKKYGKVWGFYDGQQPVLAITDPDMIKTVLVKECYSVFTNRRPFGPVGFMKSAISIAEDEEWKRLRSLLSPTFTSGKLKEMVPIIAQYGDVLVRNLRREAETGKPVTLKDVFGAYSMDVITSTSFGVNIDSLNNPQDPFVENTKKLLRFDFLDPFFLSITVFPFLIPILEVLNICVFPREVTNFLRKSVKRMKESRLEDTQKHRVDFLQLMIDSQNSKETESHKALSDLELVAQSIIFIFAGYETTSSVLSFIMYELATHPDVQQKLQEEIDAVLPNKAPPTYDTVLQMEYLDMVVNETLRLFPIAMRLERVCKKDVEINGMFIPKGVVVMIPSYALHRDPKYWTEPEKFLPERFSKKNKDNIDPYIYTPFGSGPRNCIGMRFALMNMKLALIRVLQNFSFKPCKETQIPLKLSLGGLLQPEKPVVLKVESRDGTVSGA
Chain of human CYP2D6, CYP2D6 (gene 1565) (P10635 whole entry, looked up): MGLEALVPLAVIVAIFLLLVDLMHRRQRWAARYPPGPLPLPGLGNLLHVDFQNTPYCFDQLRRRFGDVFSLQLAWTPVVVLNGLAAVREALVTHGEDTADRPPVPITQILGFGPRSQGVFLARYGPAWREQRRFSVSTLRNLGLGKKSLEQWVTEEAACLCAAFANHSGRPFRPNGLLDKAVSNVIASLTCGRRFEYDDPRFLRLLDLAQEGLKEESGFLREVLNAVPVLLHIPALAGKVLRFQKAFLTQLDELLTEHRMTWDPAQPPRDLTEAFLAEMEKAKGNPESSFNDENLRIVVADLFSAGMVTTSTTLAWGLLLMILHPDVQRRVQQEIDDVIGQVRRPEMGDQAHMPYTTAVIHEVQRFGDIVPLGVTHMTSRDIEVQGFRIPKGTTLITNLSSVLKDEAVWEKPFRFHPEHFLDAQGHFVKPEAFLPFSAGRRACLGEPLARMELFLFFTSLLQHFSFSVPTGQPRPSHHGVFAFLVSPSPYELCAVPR
Chain of human CYP2B6, CYP2B6 (gene 1555) (P20813 whole entry, looked up): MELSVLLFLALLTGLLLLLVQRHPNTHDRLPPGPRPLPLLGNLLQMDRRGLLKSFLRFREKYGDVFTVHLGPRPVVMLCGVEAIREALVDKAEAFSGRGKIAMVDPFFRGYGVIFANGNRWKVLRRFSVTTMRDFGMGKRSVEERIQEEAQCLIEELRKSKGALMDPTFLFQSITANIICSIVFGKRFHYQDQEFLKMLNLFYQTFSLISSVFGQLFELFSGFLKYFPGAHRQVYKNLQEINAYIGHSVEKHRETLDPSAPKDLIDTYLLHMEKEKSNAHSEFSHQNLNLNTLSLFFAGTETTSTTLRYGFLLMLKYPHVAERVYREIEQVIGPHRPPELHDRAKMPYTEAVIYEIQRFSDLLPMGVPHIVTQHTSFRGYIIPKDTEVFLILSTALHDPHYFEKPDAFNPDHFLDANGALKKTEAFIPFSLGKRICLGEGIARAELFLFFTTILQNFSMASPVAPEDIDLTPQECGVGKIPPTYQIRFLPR
Chain of human AKT serine/threonine Kinase 1 (AKT1), AKT1 (gene 207) (P31749 whole entry, looked up): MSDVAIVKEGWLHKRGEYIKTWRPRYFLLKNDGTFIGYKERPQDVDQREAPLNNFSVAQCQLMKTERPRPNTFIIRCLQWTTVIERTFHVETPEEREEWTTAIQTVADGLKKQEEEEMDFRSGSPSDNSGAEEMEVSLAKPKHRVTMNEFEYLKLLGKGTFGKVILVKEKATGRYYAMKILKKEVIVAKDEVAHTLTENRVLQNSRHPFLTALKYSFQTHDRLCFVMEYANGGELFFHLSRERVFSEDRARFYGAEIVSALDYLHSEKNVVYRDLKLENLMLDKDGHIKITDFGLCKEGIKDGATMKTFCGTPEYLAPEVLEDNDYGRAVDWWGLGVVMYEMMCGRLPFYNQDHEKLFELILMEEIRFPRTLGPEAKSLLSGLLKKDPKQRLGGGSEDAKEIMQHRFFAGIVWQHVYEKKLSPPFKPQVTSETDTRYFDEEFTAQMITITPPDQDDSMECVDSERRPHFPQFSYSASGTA
Chain of human Caspase 4 (CASP4), CASP4 (gene 837) (P49662 whole entry, looked up): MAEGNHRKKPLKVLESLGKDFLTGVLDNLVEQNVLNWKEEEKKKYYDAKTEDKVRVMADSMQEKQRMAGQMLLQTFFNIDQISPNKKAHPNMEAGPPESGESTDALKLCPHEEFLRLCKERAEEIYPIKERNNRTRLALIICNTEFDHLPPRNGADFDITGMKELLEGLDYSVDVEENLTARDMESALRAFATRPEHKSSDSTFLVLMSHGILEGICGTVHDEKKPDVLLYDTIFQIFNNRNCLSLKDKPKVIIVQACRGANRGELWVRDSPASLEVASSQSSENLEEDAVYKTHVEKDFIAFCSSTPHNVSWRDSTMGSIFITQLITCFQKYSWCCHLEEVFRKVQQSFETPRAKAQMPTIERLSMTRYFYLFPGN
Chain of human Beta-secretase (BACE), BACE1 (gene 23621) (P56817 whole entry, looked up): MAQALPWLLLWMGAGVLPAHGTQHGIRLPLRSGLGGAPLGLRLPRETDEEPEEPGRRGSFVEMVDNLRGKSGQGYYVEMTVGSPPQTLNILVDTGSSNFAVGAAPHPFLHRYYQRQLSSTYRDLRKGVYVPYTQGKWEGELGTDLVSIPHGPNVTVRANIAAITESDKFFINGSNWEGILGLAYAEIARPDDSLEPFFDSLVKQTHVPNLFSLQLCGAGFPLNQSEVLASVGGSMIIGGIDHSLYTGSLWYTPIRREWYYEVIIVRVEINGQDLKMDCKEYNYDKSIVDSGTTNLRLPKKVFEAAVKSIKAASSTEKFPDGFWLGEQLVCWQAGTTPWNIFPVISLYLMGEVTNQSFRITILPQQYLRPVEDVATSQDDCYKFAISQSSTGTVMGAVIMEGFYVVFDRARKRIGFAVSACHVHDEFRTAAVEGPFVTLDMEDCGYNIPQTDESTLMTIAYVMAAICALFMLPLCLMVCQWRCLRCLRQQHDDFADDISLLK
Chain of human Caspase 5 (CASP5), CASP5 (gene 838) (P51878 whole entry, looked up): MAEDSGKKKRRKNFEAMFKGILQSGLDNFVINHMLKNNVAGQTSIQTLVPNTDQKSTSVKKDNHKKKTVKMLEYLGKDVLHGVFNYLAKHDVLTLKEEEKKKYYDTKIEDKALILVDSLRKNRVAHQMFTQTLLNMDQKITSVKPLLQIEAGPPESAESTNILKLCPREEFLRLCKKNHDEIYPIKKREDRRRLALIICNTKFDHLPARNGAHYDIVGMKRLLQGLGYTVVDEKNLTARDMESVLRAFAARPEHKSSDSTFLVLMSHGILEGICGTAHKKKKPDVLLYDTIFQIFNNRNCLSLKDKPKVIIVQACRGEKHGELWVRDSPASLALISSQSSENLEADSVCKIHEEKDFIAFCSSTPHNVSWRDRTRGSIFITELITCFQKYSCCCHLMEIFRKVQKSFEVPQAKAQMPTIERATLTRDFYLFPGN

As a reminder, the AC50 is the concentration giving half of the maximal activity seen. As for `NC(=O)NO`, the result in assay [1], in assay [2], in [3], in assay [4] and in [5] was inactive. In addition, the half-maximal activity concentration (AC50) in assay [6] is 16.5 µM (active).

As to `COC(=O)c1c(Cl)c(Cl)c(C(=O)OC)c(Cl)c1Cl`, the outcome in assay [1], in assay [2], in assay [3], in [4] and in [5] was inactive. For the same molecule, the AC50 in assay [7] was 8.47 µM (active).

Consider `CC(C)CCCCCCOC(=O)c1ccc(C(=O)OCCCCCCC(C)C)c(C(=O)OCCCCCCC(C)C)c1`, for which the result in assay [2], in [3], in assay [4] and in assay [5] was inactive.

Consider `COc1ccc(/C=C/S(=O)(=O)NC(=O)c2ccc(C)cc2Cl)cc1`, for which the result in assay [2], in assay [3] and in assay [5] was inactive. Moreover, the AC50 was 6.54 µM (active) in assay [4] and 12.7 µM (active) in assay [8].

Turning to `CCCC(=O)OCC`, the outcome in assay [2], in assay [3], in [4] and in [5] was inactive.

`On1ccccc1=S`: the AC50 was 18.2 µM (active) in assay [2], 6.94 µM (active) in [4] and 5.15 µM (active) in [9]. The result in [3] and in [5] was inactive.

Consider `CCOc1cccc(-n2cc(C(=O)N3CCN(c4cc(C(=O)O)c5ccccc5c4)CC3)nc2-c2ccc(C)cc2)c1`, for which the AC50 in [2] was 26.9 µM (active); in assay [3], 11.4 µM (active); in [4], 24.6 µM (active); in assay [5], 14.1 µM (active); in [10] it was 18.3 µM (active); in [11], 10.5 µM (active). For the same molecule, the result in assay [12] was inactive.

On to `CCOC(=O)COc1ccc2c(c1)CC(NCC(O)c1cccc(Cl)c1)CC2` (stereo not given), for which the AC50 in assay [2] is 27.2 µM (active); in assay [3], 18.3 µM (active); in assay [4], 31.7 µM (active); in assay [5], 27.2 µM (active); in [14] it was 2.51 µM (active); in assay [9], 5.22 µM (active). In addition, the molecule was called inactive in assay [13] and in assay [15].

On to `O=C(O)c1cccc(N(Cc2cccnc2)c2ccc(OC(F)F)c(OC(F)F)c2)c1`, for which the outcome in assay [2] and in assay [5] was inactive. The AC50 was 2.31 µM (active) in assay [3]; 7.83 µM (active) in [4]; 6.14 µM (active) in assay [8]; 6.01 µM (active) in [15]; 4.98 µM (active) in assay [9].

Take `CCOCCO`: the outcome in [2], in assay [3], in [4], in assay [5] and in [16] was inactive.

For the molecule `CN(C)c1ccc(Cc2ccc(N(C)C)cc2)cc1`, the result in assay [2], in [3], in assay [5], in [16] and in assay [13] was inactive. Besides, the AC50 in [4] is 30.9 µM (active); in assay [17], 1.02 µM (active); in assay [9], 0.727 µM (active).
